Screening data (PubChem BioAssay)
In the library only some 19% were active in any assay of this set; here they are far more common.
DT40 TDP1 CPT: DT40-hTDP1 cell growth loss with CPT; chicken DT40 Tdp1-/-;hTDP1 cells + 20 nM CPT, ATP luminescence, 48 h; Potency, µM (top dose mostly 46.2 µM), for inactives: top-dose activity change, negative = growth inhibition, usual class: inhibitors; hit rate 12% among 420,000; AID 686979; further: potency means the concentration at half of the fitted maximal effect; nearly all actives have a fitted effect of over 55% in size
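Cell growth measured by CellTiter-Glo luminescence after a minimum 48 h, 37 C compound exposure with 20 nM CPT in Tdp1-knockout DT40 cells stably expressing hTDP1, seeded 400/well; qHTS titration format.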
TDP1 cell noCPT: qHTS for Inhibitors of human tyrosyl-DNA phosphodiesterase 1 (TDP1): qHTS in cells in absence of CPT; DT40 Tdp1-/- hTDP1 cells, no CPT, ATP luminescence, 48 h; Potency, µM (series often up to 46.2 µM), inactives show at the top dose activity change, negative = growth inhibition, actives largely listed as inhibitors; hit rate 15% among 420,000; further: potency means the concentration at half of the fitted maximal effect; nearly all actives have a fitted effect of over 55% in size
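Growth of hTDP1-complemented DT40 Tdp1-knockout cells is measured by ATP luminescence after at least 48 hr compound exposure at 37 °C, with DMSO substituting for the 20 nM CPT used in the parallel screen.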
ELG1 repair inh: blocks ELG1-dependent DNA repair in HEK293T cells | AID 504467 | Potency, µM (top dose mostly 46.1 µM), for the others: at the top dose activity change, negative = inhibition, most hits filed as inhibitors | HEK293T ELG1-luciferase reporter, luminescence, 16 h; DNA damage induced by 5-fluorouridine | hit rate 2.3% among 330,000; further: potency means the concentration at half of the fitted maximal effect; nearly all actives have a fitted effect of over 55% in size
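Step one: seed 2,000 cells per well. Step two: pin-transfer compound or DMSO alongside 5-fluorouridine. Step three: incubate 16 hr, 37 °C, 5% CO2. Step four: add ONE-Glo, wait 30 min, read luminescence.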
HT1080 IDH1KD tx: toxicity to HT-1080 IDH1 knockdown cells (counter line); HT-1080 IDH1 knockdown viability, ATP luminescence, 48 h; Potency, µM (highest dose often 46.1 µM), for inactives: top-dose activity, negative = toxicity, actives largely listed as cytotoxic; hit rate 2% among 360,000; AID 686971;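 further: potency means the concentration at half of the fitted maximal effect; 0% = DMSO wells and -100% = cell-free medium wells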
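Knockdown cells (IDH1KD HT-1080) received compounds 2 h after plating at 750 cells/well and were kept 48 h at 37 °C in 5% FBS RPMI. A CellTiter-Glo luminescence read gave % activity for curve fitting.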
IL-1B inflam inh: inflammasome signaling inhibition, IL-1 beta readout. THP-1 LPS/ATP IL-1B secretion, AlphaLISA, 16 h; hits give low values. activity change, % at 57.5 µM. hit rate 4.7% among 360,000; in the data active means activity change below about -50%; inconclusive means mostly about -30% to -49%
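THP-1 cells pretreated 1 hr with compounds (up to 57.5 uM final), then stimulated with LPS (250 ng/mL final) plus ATP (1.25 mM final); secreted IL-1B measured by AlphaLISA after 16 hr, decreased signal indicating inhibition.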
HT1080-NT tox: kills 2HG-producing HT-1080-NT fibrosarcoma cells. Potency, µM (top dose mostly 46.1 µM), inactives show at the top dose activity, negative = less viability, actives largely listed as cytotoxic. HT-1080-NT fibrosarcoma viability, CellTiter-Glo ATP luminescence, 48 h. AID 686970. hit rate 1.6% among 360,000;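 further: NT is the 2HG producing partner of a matched IDH1 knockdown line; potency means the concentration at half of the fitted maximal effect; 0% = DMSO-treated cells and -100% = media-only wells without cells; nearly all actives have a fitted effect of over 55% in size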
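HT-1080-NT; 750 cells/well; 5% FBS RPMI; 48 h compound, 37 degrees C; CellTiter-Glo luminescence; curve fitting and curve-class assignment.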
The depositor's hits bear a star; i = inactive; ? = inconclusive; . = no result shown; [ ] = dose if it differs, or a comment. Unless noted, the call rests on the fitted dose curve; in most records, active means well fitted curve in the direction sought with a large enough effect; inconclusive means small, poorly fitted or top-dose-only effect, or another doubt; inactive means no such curve, though single readings can be large; an effect the other way counts as inactive or inconclusive. Unless noted, on the % scale 0 is the no-effect control and ±100 the full control effect.

SMILES	DT40 TDP1 CPT	TDP1 cell noCPT	ELG1 repair inh	HT1080 IDH1KD tx	IL-1B inflam inh	HT1080-NT tox
CC(=O)N1CCC2(CC1)OC(=O)C(C)=C2C(=O)Nc1cccc(Cl)c1C	10%	5%	.	.	.	.
CCN(CC)S(=O)(=O)c1ccc(NC(=O)[C@H](CSCc2ccccc2)N2Cc3ccccc3C2=O)cc1	21µM*	?	.	-6%	.	5%
O=C(OCc1ccccc1)N1CCN(C(c2ccnc3ccccc23)c2nnnn2-c2ccc3c(c2)OCCO3)CC1 (configuration not stated)	23µM*	8.2µM*	.	?	?	?
O=C(Cc1ccc(Cl)cc1)NCCc1c[nH]c2ccccc12	18µM*	?	.	-4%	1	-2%
Cn1c(=O)c2c(nc(NCCO)n2CCc2ccccc2)n(C)c1=O	16µM*	12µM*	?	4%	-5	-27%
COc1ccc2cc(CN(Cc3cccs3)Cc3nnnn3Cc3ccccc3)c(=O)[nH]c2c1	?	?	?	1%	-1	-1%
COc1cccc(CNCCSc2nnnn2C)c1OCc1ccc(F)cc1	?	21µM*	.	.	.	.
COc1ccc(C(=O)COC(=O)C(CCSC)NC(=O)COc2ccccc2)cc1 (configuration not stated)	4%	14%	16%	-1%	2	3%
O=C(O)CCc1ccc(S(=O)(=O)Nc2cc(C(F)(F)F)ccc2N2CCCC2)cc1	-15%	-16%	22%	0%	18	4%
O=C(Nc1ccc(N2CCOCC2)cc1)c1ccc(Cl)c(S(=O)(=O)N2CCCCC2)c1	?	?	?	1%	73	-8%
COc1ccc(CC(=O)N2CCc3cc(OC)c(OC)cc3C2COc2cc(C)cc(C)c2)cc1OC (configuration not stated)	18µM*	18µM*	.	.	.	.
Cc1cc(-c2nnc3n2N=C(c2ccccc2)CS3)n[nH]1	8%	-10%	?	10%	.	4%
CC(=O)Nc1cccc(C(=O)OCC(=O)N2CCC(c3ccccc3)=N2)c1	-10%	-23%	?	17%	-20	16%
CCN1CCC(O)(C(C(=O)O)c2ccccc2)CC1 (configuration not stated)	5%	4%	.	0%	3	-1%
N#Cc1ccccc1NC(=O)C(=O)NCC(c1ccc2c(c1)OCO2)N1CCOCC1 (configuration not stated)	-2%	-18%	.	.	.	.
Cc1ccc2nc(CSc3nnc4ccccn34)cc(=O)n2c1	2%	7%	?	13%	31	8%
c1ccc(CCNc2nc(-c3ccccn3)nc3ccccc23)cc1	3.3µM*	2.9µM*	4.1µM*	?	-101*	-27%
Cn1c(=O)c(-c2ccc(Cl)cc2)nc2cnc(Oc3cccc(Cl)c3)nc21	-22%	-11%	.	.	.	.
COc1ccc(CN2CCN(C(=O)c3ccc(S(=O)(=O)N4CCCCCC4)cc3)CC2)cc1F	21µM*	21µM*	6.5µM*	-26%	-21	-16%
CCOC(=O)N1CCN(Cc2nc3cc(NC(=O)c4ccco4)ccc3n2CC)CC1	-20%	?	-5%	11%	i	3%
O=C(NCc1ccc(Cl)cc1)c1cc2cccc3c2n1CCS3	?	16µM*	.	.	.	.
COc1cc(C)c(CN2CCC3(CCC(CNC(=O)c4ccnn4C)O3)CC2)cc1C (configuration not stated)	16µM*	-28%	.	.	.	.
O=C(CCc1ccccc1)NNC(=O)c1ccncc1	-4%	-5%	?	1%	12	11%
Cc1cc(/C=N/NC(=O)Cn2c3ccccc3c(=O)c3ccccc32)c(C)n1-c1ccc(Cl)cc1	?	29µM*	-10%	?	0	-16%
COc1cc(C(=O)Oc2cccc(C=O)c2)cc(OC)c1OC	26µM*	?	-14%	?	20	?
SMILES	DT40 TDP1 CPT	TDP1 cell noCPT	ELG1 repair inh	HT1080 IDH1KD tx	IL-1B inflam inh	HT1080-NT tox
COc1ccc(CCN2CN(S(=O)(=O)c3ccc(C)cc3)c3nc4ccccc4nc32)cc1OC	23µM*	?	-3%	-2%	6	6%
CCOC(=O)C1CCCN(C(=O)COc2ccc(C(=O)c3ccc(F)cc3)cc2)C1 (configuration not stated)	18µM*	?	?	-5%	10	-3%
O=C(CSc1ncnc2sc3c(c12)CCCC3)c1ccccc1	29µM*	?	?	-5%	-16	-4%
COc1ccc(NC(=O)COC(=O)C2CC2)cc1S(=O)(=O)N1CCCCC1	-3%	9%	11%	-8%	?	0%
Cc1ccc(C2CN=NC23CCc2ccccc2C3=O)cc1 (configuration not stated)	26µM*	26µM*	?	-12%	13	0%
CC1(Cc2cc(Cl)ccc2C(F)(F)F)C(=O)Nc2c(Cl)cccc21 (configuration not stated)	?	13µM*	.	?	18	?
Cc1ccc(CSc2nc3c(cc2C#N)CCC3)cc1	-9%	-2%	?	10%	0	19%
COc1ccccc1N1CCN(C(CNC(=O)c2ccco2)c2cccnc2)CC1 (configuration not stated)	?	?	?	4%	12	0%
Cc1ccc([N+](=O)[O-])cc1NC(=O)C(Sc1ccccc1)c1ccccc1 (configuration not stated)	?	16µM*	10%	3%	24	-2%
CSc1ncnc2c1cnn2-c1ccc(C)cc1C	-28%	?	?	7%	0	16%
COc1ccc(OC)c(NS(=O)(=O)c2ccc(NC(=O)C3COc4ccccc4O3)cc2)c1 (configuration not stated)	15µM*	18µM*	?	?	-68*	?
CC(O)CNC(=O)C(=O)Nc1c2c(nn1-c1ccc(Cl)cc1)CSC2 (configuration not stated)	0%	-2%	.	.	.	.
C/C(Cl)=C/Cn1c(SC(C)C)nc2c1c(=O)[nH]c(=O)n2C	?	16µM*	-16%	-1%	14	0%
O=C(c1ccco1)N1CCN(c2ncnc3scc(-c4cccs4)c23)CC1	18µM*	13µM*	?	7.9µM*	-9	11µM*
Cn1c(=O)c2c(nc(NCc3ccco3)n2CC(O)COc2ccccc2)n(C)c1=O (configuration not stated)	?	9.2µM*	?	-4%	-22	1%
O=C(NCc1ccco1)C1CC(c2ccc(Cl)c(Cl)c2)=NO1 (configuration not stated)	13µM*	8.2µM*	5%	-5%	21	?
CSCCC(NS(=O)(=O)c1ccc2c(c1)oc(=O)n2C)C(=O)NCc1ccc(F)cc1 (configuration not stated)	-5%	-4%	.	.	.	.
CCOc1cc(N2CCOCC2)c(OCC)cc1NC(=O)CCC1CCCC1	16µM*	18µM*	?	13%	-3	12%
